Assay results reported in PubChem BioAssay AID1159580 (chemical genetic matrix, 2015).
Hit rate of the full screen: of about 5,500 compounds, about 2,000 (36%) were called active. About 18% were inconclusive and are not listed. Rule as the data show it: active = normalized growth mostly below about 0.91 (no sharp cut-off); inconclusive = no clear call, values can overlap the other calls; inactive = mostly above about 0.92. The list shows a part of the results.

Assay: chemical genetic growth profiling, strain panel (AID 1159580);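 also: tested at 20 µM; growth read once vehicle control cultures reached saturation at 30 °C; 1 = growth at the plate median or of vehicle wells; lower values mean less growth of the strain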
Settings: growth OD

Measured: normalized growth

COc1c2ccoc2nc2c(OC)c(OCC(O)C(C)(C)O)ccc12 (configuration not stated)
inactive: S. cerevisiae deletion strains, locus YJR075W, strain HOC1, active compounds read low 1.07 | S. cerevisiae deletion strains, locus YKL009W, strain mrt4, active compounds read low 0.944 | S. cerevisiae deletion strains, locus YKL068W, active compounds read low 0.978 | S. cerevisiae deletion strains, locus YKL085W, strain MDH1 (second series), active compounds read low 1 | S. cerevisiae deletion strains, locus YKL085W, strain MDH1, active compounds read low 1 | S. cerevisiae deletion strains, locus YKL160W, strain elf1, active compounds read low 1.03 | S. cerevisiae deletion strains, locus YKL190W, strain CNB1, active compounds read low 0.979 | S. cerevisiae deletion strains, locus YKR001C, strain vps1, active compounds read low 0.985 | S. cerevisiae deletion strains, locus YKR026C, strain gcn3, active compounds read low 1.02 | S. cerevisiae deletion strains, locus YKR091W, strain srl3, active compounds read low 1.01 | S. cerevisiae deletion strains, locus YLL001W, strain dnm1, active compounds read low 1.03 | S. cerevisiae deletion strains, locus YLL026W, active compounds read low 1.01 | S. cerevisiae deletion strains, locus YLL041C, strain sdh2, active compounds read low 1.02 | S. cerevisiae deletion strains, locus YLR027C, strain aat2, active compounds read low 1.03 | S. cerevisiae deletion strains, locus YLR039C, strain RIC1, active compounds read low 0.974 | S. cerevisiae deletion strains, locus YLR058C, strain SHM2, active compounds read low 0.991 | S. cerevisiae deletion strains, locus YLR102C, strain apc9, active compounds read low 0.99 | S. cerevisiae deletion strains, locus YLR113W, strain HOG1, active compounds read low 1.03 | S. cerevisiae deletion strains, locus YLR221C, strain rsa3, active compounds read low 1.03 | S. cerevisiae deletion strains, locus YLR258W, strain gsy2, active compounds read low 1.02 | S. cerevisiae deletion strains, locus YLR262C, strain YPT6 (second series), active compounds read low 1.04 | S. cerevisiae deletion strains, locus YLR262C, strain YPT6, active compounds read low 0.938 | S. cerevisiae deletion strains, locus YLR268W, strain sec22, active compounds read low 1.02 | S. cerevisiae deletion strains, locus YLR320W, strain mms22, active compounds read low 1.03 | S. cerevisiae deletion strains, locus YLR330W, strain CHS5, active compounds read low 0.992 | S. cerevisiae deletion strains, locus YLR342W, strain FKS1 (second series), active compounds read low 0.992 | S. cerevisiae deletion strains, locus YLR342W, strain FKS1, active compounds read low 1.02 | S. cerevisiae deletion strains, locus YLR357W, strain rsc2, active compounds read low 1.06 | S. cerevisiae deletion strains, locus YLR370C, strain arc18, active compounds read low 1.01 | S. cerevisiae deletion strains, locus YLR371W, strain rom2, active compounds read low 0.976 | S. cerevisiae deletion strains, locus YLR384C, strain iki3, active compounds read low 1 | S. cerevisiae deletion strains, locus YLR418C, strain cdc73, active compounds read low 1.04 | S. cerevisiae deletion strains, locus YML016C, strain PPZ1, active compounds read low 0.99 | S. cerevisiae deletion strains, locus YML032C, strain rad52, active compounds read low 0.974 | S. cerevisiae deletion strains, locus YML120C, strain ndi1, active compounds read low 1.02 | S. cerevisiae deletion strains, locus YML124C, strain tub3, active compounds read low 0.99 | S. cerevisiae deletion strains, locus YMR058W, strain fet3, active compounds read low 1.03 | S. cerevisiae deletion strains, locus YMR078C, strain ctf18, active compounds read low 0.97 | S. cerevisiae deletion strains, locus YMR125W, strain sto1, active compounds read low 1.04 | S. cerevisiae deletion strains, locus YMR129W, active compounds read low 1.01 | S. cerevisiae deletion strains, locus YMR205C, strain PFK2, active compounds read low 1.04 | S. cerevisiae deletion strains, locus YMR223W, strain ubp8, active compounds read low 0.961 | S. cerevisiae deletion strains, locus YMR231W, strain pep5, active compounds read low 1 | S. cerevisiae deletion strains, locus YMR263W, strain SAP30, active compounds read low 1.01 | S. cerevisiae deletion strains, locus YMR307W, strain GAS1, active compounds read low 0.941 | S. cerevisiae deletion strains, locus YNL067W, strain RPL9B, active compounds read low 1.03 | S. cerevisiae deletion strains, locus YNL071W, strain lat1, active compounds read low 1.02 | S. cerevisiae deletion strains, locus YNL128W, strain TEP1, active compounds read low 1.01 | S. cerevisiae deletion strains, locus YNL153C, strain GIM3, active compounds read low 1.02 | S. cerevisiae deletion strains, locus YNL183C, strain NPR1, active compounds read low 0.985 | S. cerevisiae deletion strains, locus YNL209W, strain ssb2, active compounds read low 1.02 | S. cerevisiae deletion strains, locus YNL233W, strain BNI4, active compounds read low 1.02 | S. cerevisiae deletion strains, locus YNL248C, strain rpa49, active compounds read low 1.02 | S. cerevisiae deletion strains, locus YNL250W, strain rad50, active compounds read low 0.989 | S. cerevisiae deletion strains, locus YNL271C, strain bni1, active compounds read low 0.989 | S. cerevisiae deletion strains, locus YNL298W, strain CLA4, active compounds read low 0.975 | S. cerevisiae deletion strains, locus YNL307C, strain MCK1, active compounds read low 0.976 | S. cerevisiae deletion strains, locus YNL322C, strain KRE1 (second series), active compounds read low 1.03 | S. cerevisiae deletion strains, locus YNL322C, strain KRE1, active compounds read low 0.995 | S. cerevisiae deletion strains, locus YNR049C, strain mso1, active compounds read low 1.02 | S. cerevisiae deletion strains, locus YNR052C, strain pop2, active compounds read low 0.962 | S. cerevisiae deletion strains, locus YOL006C, strain TOP1, active compounds read low 1.01 | S. cerevisiae deletion strains, locus YOL012C, strain htz1 1.86 | S. cerevisiae deletion strains, locus YOL147C, strain pex11, active compounds read low 0.996 | S. cerevisiae deletion strains, locus YOR001W, strain rrp6, active compounds read low 1.02 | S. cerevisiae deletion strains, locus YOR061W, strain CKA2, active compounds read low 0.997 | S. cerevisiae deletion strains, locus YOR069W, strain VPS5, active compounds read low 0.99 | S. cerevisiae deletion strains, locus YOR070C, strain gyp1, active compounds read low 1 | S. cerevisiae deletion strains, locus YOR080W, strain dia2, active compounds read low 0.999 | S. cerevisiae deletion strains, locus YOR083W, strain WHI5, active compounds read low 1.03 | S. cerevisiae deletion strains, locus YOR106W, strain vam3, active compounds read low 1.04 | S. cerevisiae deletion strains, locus YOR136W, strain idh2, active compounds read low 0.982 | S. cerevisiae deletion strains, locus YOR144C, strain elg1, active compounds read low 0.978 | S. cerevisiae deletion strains, locus YOR184W, strain ser1, active compounds read low 0.946 | S. cerevisiae deletion strains, locus YOR231W, strain MKK1, active compounds read low 1.01 | S. cerevisiae deletion strains, locus YOR265W, strain rbl2, active compounds read low 1 | S. cerevisiae deletion strains, locus YOR270C, strain vph1, active compounds read low 1.07 | S. cerevisiae deletion strains, locus YOR290C, strain snf2, active compounds read low 1.02 | S. cerevisiae deletion strains, locus YOR316C, strain cot1, active compounds read low 0.99 | S. cerevisiae deletion strains, locus YPL051W, strain arl3, active compounds read low 1.05 | S. cerevisiae deletion strains, locus YPL055C, strain LGE1, active compounds read low 1.03 | S. cerevisiae deletion strains, locus YPL078C, strain atp4, active compounds read low 1.03 | S. cerevisiae deletion strains, locus YPL106C, strain sse1, active compounds read low 1.02 | S. cerevisiae deletion strains, locus YPL240C, strain hsp82, active compounds read low 1 | S. cerevisiae deletion strains, locus YPL241C, strain CIN2, active compounds read low 0.992 | S. cerevisiae deletion strains, locus YPL256C, strain CLN2, active compounds read low 1.03 | S. cerevisiae deletion strains, locus YPR119W, strain clb2, active compounds read low 0.998 | S. cerevisiae deletion strains, locus YPR141C, strain kar3, active compounds read low 0.995 | S. cerevisiae deletion strains, locus YPR163C, strain tif3, active compounds read low 0.98 | S. cerevisiae deletion strains, locus YPR167C, strain met16, active compounds read low 0.992 | S. cerevisiae deletion strains, strain wtn01, active compounds read low 1.02 | S. cerevisiae strains, strain wild type, active compounds read low 0.996
